The source of these data is PubChem BioAssay AID493192 (National Center for Advancing Translational Sciences (NCATS), 2011).

Results filed as inconclusive are left out. Where a call stands in place of a potency, no number is given. Activity calls are given as the source filed them. The call rests on the fitted dose curve; in most records, active means well fitted activation curve with a large enough effect; inconclusive means small, poorly fitted or top-dose-only effect; inactive means no such curve, though single readings can be large or run the other way.
Potency means the concentration at half of the fitted maximal effect.

The assay in a line: qHTS Assay for Identifying a Potential Treatment of Ataxia-Telangiectasia: Hit Validation.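 Further: phospho-KAP1 level by AlphaLISA as a proxy for ATM-like kinase activity.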 As to conditions: Ataxia-telangiectasia cell-based hit validation qHTS, in ATM-null A-T patient fibroblasts; series mostly up to 76.9 µM. The method, boiled down:
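KAP-1 phosphorylation was read by AlphaLISA as a measure of ATM-like activity in ATM-null F2112 fibroblasts. Compounds spanned up to 76.7 uM final, with 60 min exposure at 37C and a 6 hr detection incubation at 25C.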
For orientation: Quantitative high-throughput screening tests each substance at several concentrations.
Take `CCC(C)Nc1nc(N)c([N+](=O)[O-])c(NCCO)n1` (stereo not drawn): the Potency result was “inactive”. As to `CC(NC(=O)COC(=O)/C=C/c1ccc(Cl)cc1)c1ccccc1` (stereo not drawn), the Potency entry is “inactive”.

Regarding `C=Cc1c(C)c2cc3[nH]c(cc4nc(cc5nc(cc1[nH]2)C(C)=C5CCC(=O)O)C(CCC(=O)O)=C4C)c(C)c3C=C`, the Potency result was “inactive”. Turning to `O=c1c(-c2ccc(Cl)cc2)c[nH]n1-c1ccccc1`, the Potency entry is “inactive”. On to `Cc1cccc(C)c1NC(=O)COC(=O)c1cc(=O)c2ccccc2o1`, for which the Potency result was “inactive”.

Take `CCOC(=O)Cn1c(-c2ccccc2)cc(SC)c(C#N)c1=O`: the Potency entry is “inactive”. In the case of `CC(=O)Nc1ccc(NC(=O)CSc2nnnn2-c2ccc(F)cc2)cc1`, the Potency result is “inactive”.

As to `N#Cc1c(-c2ccccc2)cc(-c2ccccc2)[nH]c1=O`, the Potency result is “inactive”. The value for `COc1ccccc1S(=O)(=O)Nc1ccc(-c2nnc3n2CCCCC3)cc1` was “inactive”; that for `COc1ccc2nc(NCCCNC(=O)c3cc(OC)c(OC)c(OC)c3)c(C#N)cc2c1` was “inactive”.

With `Cc1cc2nc3ccc(=[N+](C)C)cc-3sc2cc1N`, the Potency result is “inactive”. The value for `CCOc1cccc(C(=O)Nc2ccccc2N2CCN(C(=O)C(C)C)CC2)c1` was “inactive”; that for `CCOC(=O)C1CCN(C(=O)c2cc3cc(Cl)ccc3[nH]2)CC1` was “inactive”.

Turning to `Cc1cc(C)c2c(Cn3ccnc3)cc(=O)oc2c1`, the Potency result is “inactive”. The value for `Brc1c(C[n+]2ccccc2)nc2ccccn12` was “inactive”.

Consider `Cc1ccc(C)c(-n2c(SCC(=O)NC(C(=O)O)C(C)C)nnc2-c2cccc(Cl)c2)c1` (stereo not drawn), for which the Potency was 36.8 µM (active).

For `CCn1nc(C)c(CNC(=O)c2cc(COc3ccc(F)cc3Cl)on2)c1C`, the Potency entry is “inactive”.

For `C=CCSc1nc2ccccc2n1C(=O)/C=C/c1cc(OC)c(OC)c(OC)c1`, the Potency was 26 µM (active).
